Some test systems named below: SR leukemia; RPMI-8226 leukemia; OVCAR-8 ovarian; OVCAR-5 ovarian; OVCAR-4 ovarian; SK-OV-3 ovarian; IGROV1 ovarian; OVCAR-3 ovarian; HS 578T breast; NCI/ADR-RES ovarian.
Common to all, as to experiment: NCI-60 one-dose screen, 48 h (100 = growth as untreated, 0 = no growth, -100 = all killed)
What all share (details): 10 µM unless noted

The panel holds about 83,000 compounds, 20% with a hit somewhere; the sample as a whole holds those more often.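 Method: cells in 96-well plates; compound added at one concentration; 48 h incubation; percent growth measured; values under 10 scored active.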 Unmarked numbers belong to inactive results. The source made the active and inactive calls.

From PubChem BioAssay (NCI) come the findings set out here.

Take `COc1ccc(C(=O)Cn2c(C(=O)c3ccc(OC)cc3)nc3ccccc32)cc1`: the growth with SR leukemia is 16.4%; in the test with RPMI-8226 leukemia, -7.09% (active); in the test with OVCAR-8 ovarian, 31.3%; in the test on OVCAR-5 ovarian, 56.9%; in the test with OVCAR-4 ovarian it was 47.6%; in the test on SK-OV-3 ovarian it was 67.1%. Further, the growth in the test on IGROV1 ovarian is 26.9%; with OVCAR-3 ovarian, -10.4% (active); in the test with HS 578T breast it was -12% (active); in the test with NCI/ADR-RES ovarian, -24.1% (active).

On to `COc1cc(/C=C/C(=O)/C=C(O)/C=C/c2ccc(OC(=O)C34CC5CC(CC(C5)C3)C4)c(OC)c2)ccc1OC(=O)C12CC3CC(CC(C3)C1)C2`, for which the growth is 120% in the test with SR leukemia; 105% in the test on RPMI-8226 leukemia; 104% in the test with OVCAR-8 ovarian; 97.1% with OVCAR-5 ovarian; 104% in the test with OVCAR-4 ovarian; 114% in the test on SK-OV-3 ovarian. Further, the growth with IGROV1 ovarian was 92.5%; with OVCAR-3 ovarian, 109%; in the test with HS 578T breast, 94.2%; in the test with NCI/ADR-RES ovarian, 104%.

As to `N[C@H]1CCC[C@@H]1NCCCCN1C(=O)c2cccc3cc([N+](=O)[O-])cc(c23)C1=O`, the growth in the test with SR leukemia is -6.77% (active); with RPMI-8226 leukemia it was 58.3%; in the test with OVCAR-8 ovarian, 37.1%; with OVCAR-5 ovarian it was 73.6%; in the test on OVCAR-4 ovarian, 44.5%; in the test on SK-OV-3 ovarian, 42.1%. Moreover, the growth was 34.5% with IGROV1 ovarian, 53% in the test with OVCAR-3 ovarian, 65.4% in the test with HS 578T breast and 77% in the test with NCI/ADR-RES ovarian.

As for `CCN1C2CCC1/C(=C\c1ccc(F)cc1)C(=O)/C2=C/c1ccc(F)cc1`, the growth is 24.5% with SR leukemia; 18.5% in the test on RPMI-8226 leukemia; 12.5% in the test with OVCAR-8 ovarian; 73.4% in the test on OVCAR-5 ovarian; 47.3% in the test with OVCAR-4 ovarian; 62% in the test on SK-OV-3 ovarian. For the same compound, the growth with IGROV1 ovarian is 45.7%; with OVCAR-3 ovarian it was 11%; in the test on HS 578T breast, 66.3%; in the test on NCI/ADR-RES ovarian, 17.4%.

For `Clc1ccccc1-c1cnn2cc(-c3ccccc3)cnc12`, the growth in the test with SR leukemia is 59.9%; with RPMI-8226 leukemia it was 87.1%; in the test with OVCAR-8 ovarian, 78.9%; in the test on OVCAR-5 ovarian, 79.6%; in the test with OVCAR-4 ovarian, 76.1%; in the test with SK-OV-3 ovarian it was 83.9%. The growth in the test on IGROV1 ovarian is 78.6%; with OVCAR-3 ovarian, 90%; with HS 578T breast, 74.4%; with NCI/ADR-RES ovarian it was 83.7%.

Turning to `O=C(CSc1nnc(-c2cc(-c3ccccc3)nc3ccccc23)n1-c1ccccc1)Nc1ccc(C(=O)/C=C/c2ccc(Cl)cc2)cc1`, the growth with SR leukemia was 80.2%; with RPMI-8226 leukemia it was 66.6%; in the test on OVCAR-8 ovarian it was 93.1%; in the test on OVCAR-5 ovarian, 90.1%; in the test with OVCAR-4 ovarian it was 91.6%; with SK-OV-3 ovarian, 94.2%. The growth with IGROV1 ovarian is 108%; in the test on OVCAR-3 ovarian, 97.2%; in the test on HS 578T breast it was 89.1%; with NCI/ADR-RES ovarian, 95.3%.

Turning to `CCN1C(=O)N(CC)C2C1NN=c1s/c(=C\c3cnc(C)n3C)c(=O)n12` (stereo not given), the growth was 25.3% in the test with SR leukemia; 20.1% with RPMI-8226 leukemia; 14.8% with OVCAR-8 ovarian; 35.2% in the test with OVCAR-5 ovarian; 52% in the test on OVCAR-4 ovarian; 27.9% in the test on SK-OV-3 ovarian. For the same compound, the growth is 35.1% in the test with IGROV1 ovarian, -17.6% (active) in the test with OVCAR-3 ovarian, -1.81% (active) in the test with HS 578T breast and 75.4% with NCI/ADR-RES ovarian.

As to `O=C1c2cccc3cccc(c23)C(=O)N1C/C=C/c1ccc2c3c(cccc13)C(=O)N(CCO)C2=O`, the growth is 67.1% with SR leukemia; 74% in the test with RPMI-8226 leukemia; 69.6% in the test on OVCAR-8 ovarian; 79.2% in the test with OVCAR-5 ovarian; 40.1% in the test on OVCAR-4 ovarian; 72.3% in the test with SK-OV-3 ovarian. Also, the growth is 78.7% in the test with IGROV1 ovarian, 87.9% in the test on OVCAR-3 ovarian, 61.6% with HS 578T breast and 80.2% with NCI/ADR-RES ovarian.

Turning to `CN1CCN(Cc2ccc(NC(=O)c3cncc(C#Cc4cnc5ccc(Cl)nn45)c3)cc2C(F)(F)F)CC1`, the growth in the test with SR leukemia was -2.72% (active); in the test with RPMI-8226 leukemia, -25.6% (active); in the test on OVCAR-8 ovarian it was 8.97% (active); with OVCAR-5 ovarian, -4.08% (active); in the test on OVCAR-4 ovarian it was -4.08% (active); with SK-OV-3 ovarian, 12.3%. Further, the growth was 1.12% (active) with IGROV1 ovarian, -5.42% (active) in the test with OVCAR-3 ovarian, -14.6% (active) in the test with HS 578T breast and 2.61% (active) in the test with NCI/ADR-RES ovarian.

On to `COc1ccc(C[n+]2c3ccccc3n3c4ccc(N)cc4ccc32)c(OC)c1OC`, for which the growth with SR leukemia is 41.2%; in the test with RPMI-8226 leukemia, 15.1%; with OVCAR-8 ovarian, 46.8%; in the test on OVCAR-5 ovarian it was 99.6%; in the test with OVCAR-4 ovarian, 55.5%; in the test with SK-OV-3 ovarian it was 70%. Moreover, the growth in the test on IGROV1 ovarian was 73.9%; with OVCAR-3 ovarian it was 50.9%; in the test with HS 578T breast, 43.5%; in the test with NCI/ADR-RES ovarian, 103%.

As for `Nc1nc(N)c(N=Nc2ccccc2)c(-c2ccccc2)n1`, the growth in the test with SR leukemia is 38.7%; in the test on RPMI-8226 leukemia it was 62.5%; in the test with OVCAR-8 ovarian, 77.5%; in the test with OVCAR-5 ovarian, 56.9%; in the test with OVCAR-4 ovarian, 66.4%; with SK-OV-3 ovarian, 50.6%. The growth in the test with IGROV1 ovarian was 15.3%; with OVCAR-3 ovarian, 67.2%; with HS 578T breast, 3.4% (active); with NCI/ADR-RES ovarian it was 75.1%.

For `O=C(Nc1ncc(Cc2cc(C(F)(F)F)ccc2Cl)s1)c1cccs1`, the growth in the test with SR leukemia was 16.1%; in the test on RPMI-8226 leukemia it was 55.7%; in the test on OVCAR-8 ovarian it was 68.6%; in the test on OVCAR-5 ovarian it was 83.9%; with OVCAR-4 ovarian, 63.4%; in the test on SK-OV-3 ovarian it was 69.2%. For the same compound, the growth was 52.7% with IGROV1 ovarian, 50.5% in the test with OVCAR-3 ovarian, 71% in the test on HS 578T breast and 29.7% in the test on NCI/ADR-RES ovarian.

In the case of `Cc1nc2c(=O)nc3s/c(=C\c4ccco4)c(=O)n3c2nc1C`, the growth with SR leukemia is 94.2%; in the test with RPMI-8226 leukemia, 116%; in the test on OVCAR-8 ovarian, 96.1%; in the test on OVCAR-5 ovarian it was 101%; in the test with OVCAR-4 ovarian, 101%; in the test with SK-OV-3 ovarian it was 102%. The growth in the test on IGROV1 ovarian is 93.4%; in the test with OVCAR-3 ovarian it was 105%; in the test with HS 578T breast, -95.1% (active); in the test on NCI/ADR-RES ovarian, 93.5%.
